# Records with an inconclusive call do not appear. Activity calls are given as the source filed them. Unless noted, calls follow the shape of the full dose curve.
# Legend:
# [1] = qHTS Assay for Lipid Storage Modulators (AID 1519); details: Drosophila S3 cells, BODIPY lipid droplet/cell ratio, laser cytometry, cells loaded with oleic acid; as to activity change, negative = inhibition: % is scaled to controls: 0 for no effect and ±100 for the full control effect
# In short: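 Cells seeded at 5,000 per well were treated with compounds over a concentration series and loaded with oleic acid (400 uM, as added). Lipid droplet fluorescence (488 nm excitation, 500-530 nm channel) was read by laser-scanning cytometry and normalized to 20 uM Triacsin C.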
# [2] = Cell Viability - LYMP2-018 (AID 985; active = well fitted cell-killing curve with a large enough effect;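 also: compound exposure lasted 24 hr at 37 °C; plate controls were DMSO only for no effect and tetraoctylammonium bromide at 92 µM for full effect; nearly all actives have a fitted effect of over 50% in size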); details: LYMP2-018 lymphoblastoid cells, viability (qHTS); series mostly up to 92.2 µM
# In short: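 Human lymphoblastoid LYMP2-018 cells, 2500/well, settled 5 hr at 37 C then exposed to compound 24 hr at 37 C; intracellular ATP measured by CellTiter-Glo luminescence. AC50 from Hill-equation concentration-response fits.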
# [3] = Cell Viability - LYMP2-020 (AID 986; active = well fitted cell-killing curve with a large enough effect;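 also: plate controls were DMSO only for no effect and tetraoctylammonium bromide at 92 µM for full effect; nearly all actives have a fitted effect of over 55% in size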); details: series mostly up to 92.2 µM
# In short: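 Human lymphoblastoid LYMP2-020 cells (2500/well) preincubated 5 h at 37 C, then treated 24 h at 37 C. Viability measured as intracellular ATP by CellTiter-Glo luminescence after 30 min at room temperature; AC50 from Hill fits.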
# [4] = Cell Viability - LYMP2-022 (AID 987; active = well fitted cell-killing curve with a large enough effect;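 also: 0% = DMSO alone and full effect = tetraoctylammonium bromide at 92 µM; nearly all actives have a fitted effect of over 55% in size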); details: LYMP2-022 lymphoblastoid cell viability; series mostly up to 92.2 µM
# In short: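 LYMP2-022 lymphoblastoid cells (2500/well, complete medium) were treated with compounds for 24 hours at 37 C; intracellular ATP was then read by CellTiter-Glo luminescence after 30 min at room temperature. AC50 values were derived from Hill-equation fits.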
# [5] = Cell Viability - LYMP2-024 (AID 988; active = well fitted cell-killing curve with a large enough effect;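 also: plate controls were DMSO only for no effect and 92 µM tetraoctylammonium bromide for full effect; nearly all actives have a fitted effect of over 60% in size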); details: LYMP2-024 lymphoblastoid cell viability; series mostly up to 92.2 µM
# In short: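 Human lymphoblastoid LYMP2-024 cells (2500/well) rested 5 hr, then treated with compound for 24 hr at 37 C in complete medium. Viability was measured as intracellular ATP by CellTiter-Glo luminescence. AC50 values came from Hill-equation fits.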
# [6] = Cell Viability - LYMP2-026 (AID 989; active = well fitted cell-killing curve with a large enough effect; also: % is scaled to controls: 0 for no effect and ±100 for the full control effect; nearly all actives have a fitted effect of over 50% in size); details: LYMP2-026 lymphoblastoid cell viability, qHTS; series mostly up to 92.2 µM
# In short: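 Human lymphoblastoid LYMP2-026 cells, 2500/well, exposed to compound 24 h at 37 C in complete medium. Viability as intracellular ATP by CellTiter-Glo luminescence; AC50 from Hill fits of qHTS concentration-response.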
# [7] = Cell Viability - LYMP1-002 - Assay at 24 hr (AID 993; active = well fitted cell-killing curve with a large enough effect; also: % is scaled to controls: 0 for no effect and ±100 for the full control effect); details: LYMP1-002 lymphoblastoid cells viability; series mostly up to 92.2 µM
# In short: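 Human lymphoblastoid LYMP1-002 cells (2500/well) treated 24 h at 37 °C; viability as intracellular ATP by CellTiter-Glo luminescence. Tetraoctylammonium bromide as positive control; AC50 from Hill-equation fits of qHTS concentration-response.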
# [8] = Cell Viability - LYMP1-002 - Assay at 40 hr (AID 994; active = well fitted cell-killing curve with a large enough effect;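 also: 0% = DMSO only and full inhibition = 92 µM tetraoctylammonium bromide; nearly all actives have a fitted effect of over 60% in size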); details: LYMP1-002 lymphoblastoid cell viability; series mostly up to 92.2 µM
# In short: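 LYMP1-002 human lymphoblastoid cells (2500/well, complete medium) were treated with compounds for 40 hr at 37 C. Intracellular ATP was measured by CellTiter-Glo luminescence, and AC50 values came from Hill-equation fits of concentration-response data; tetraoctylammonium bromide was the positive control.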
# [9] = measured here: cell count channel max response
# [10] = measured here: lipid channel max response
structure (smiles),measurement,setting,value
Cc1cc(NC(=O)C2=C(O)c3ccccc3S(=O)(=O)N2C)no1,"activity change, negative = inhibition",[1]; at 25.7 µM (top of the series),-0.235% (inactive)
same,max response,[1]; [9],-4.56%
same,max response,[1]; [10],-5.22%
CC(N)CCCC(C)(C)O (stereo not drawn),"activity change, negative = inhibition",[1]; at 57.5 µM (top of the series),4.55% (inactive)
same,max response,[1]; [9],25.6%
same,max response,[1]; [10],35.7%
O=C(O)COC(=O)Cc1ccccc1Nc1c(Cl)cccc1Cl,"activity change, negative = inhibition",[1]; at 25.7 µM (top of the series),1.87% (inactive)
same,max response,[1]; [9],-9.2%
same,max response,[1]; [10],-7.55%
Cc1cccc(C(=O)O)c1O,"activity change, negative = inhibition",[1]; at 57.5 µM (top of the series),6.75% (inactive)
same,max response,[1]; [9],1.99%
same,max response,[1]; [10],8.34%
Cc1ccsc1/C=C/C1=NCCCN1C,"activity change, negative = inhibition",[1]; at 57.5 µM (top of the series),7.06% (inactive)
same,max response,[1]; [9],12.1%
same,max response,[1]; [10],23.6%
O=C(CCBr)N1CCN(C(=O)CCBr)CC1,"activity change, negative = inhibition",[1]; at 57.5 µM (top of the series),9.22% (inactive)
same,max response,[1]; [9],16.2%
same,max response,[1]; [10],29.1%
C[C@@H]1CCC[C@H](C)N1,"activity change, negative = inhibition",[1]; at 25.7 µM (top of the series),-3.01% (inactive)
same,max response,[1]; [9],-4.31%
same,max response,[1]; [10],-8.89%
O=c1[nH]cnc2nc[nH]c12,"activity change, negative = inhibition",[1]; at 57.5 µM (top of the series),6.77% (inactive)
same,max response,[1]; [9],11.9%
same,max response,[1]; [10],19.1%
COc1ccc(NS(=O)(=O)c2ccc(N)cc2)nn1,"activity change, negative = inhibition",[1]; at 25.7 µM (top of the series),0.554% (inactive)
same,max response,[1]; [9],3.32%
same,max response,[1]; [10],3.23%
CC(=O)SC[C@@H](Cc1ccccc1)C(=O)NCC(=O)OCc1ccccc1,"activity change, negative = inhibition",[1]; at 25.7 µM (top of the series),-7.97% (inactive)
same,max response,[1]; [9],-8.69%
same,max response,[1]; [10],-18.1%
CC1CCc2cc(F)cc3c(=O)c(C(=O)O)cn1c23 (stereo not drawn),"activity change, negative = inhibition",[1]; at 57.5 µM (top of the series),6.51% (inactive)
same,max response,[1]; [9],18.4%
same,max response,[1]; [10],28.6%
COc1ccc2cc(CCC(C)=O)ccc2c1,"activity change, negative = inhibition",[1]; at 25.7 µM (top of the series),1.09% (inactive)
same,max response,[1]; [9],-11.1%
same,max response,[1]; [10],-11.1%
Cc1onc(-c2ccccc2)c1-c1ccc(S(N)(=O)=O)cc1,"activity change, negative = inhibition",[1]; at 57.5 µM (top of the series),13.7% (inactive)
same,max response,[1]; [9],11.6%
same,max response,[1]; [10],23.9%
C[n+]1ccccc1/C=N/O,"activity change, negative = inhibition",[1]; at 57.5 µM (top of the series),6.44% (inactive)
same,max response,[1]; [9],15.5%
same,max response,[1]; [10],23.8%
CCc1cccc(CC)c1NC(=O)CN(CC(=O)O)CC(=O)O,"activity change, negative = inhibition",[1]; at 25.7 µM (top of the series),1.96% (inactive)
same,max response,[1]; [9],-4.83%
same,max response,[1]; [10],-3.06%
C[C@@H](N)C(=O)O,"activity change, negative = inhibition",[1]; at 57.5 µM (top of the series),-5.25% (inactive)
same,max response,[1]; [9],-10.1%
same,max response,[1]; [10],-15.3%
Cc1[nH]c(C)c(Cl)c(=O)c1Cl,"activity change, negative = inhibition",[1]; at 57.5 µM (top of the series),7.41% (inactive)
same,max response,[1]; [9],4.05%
same,max response,[1]; [10],14%
CNCc1ccccc1,"activity change, negative = inhibition",[1]; at 57.5 µM (top of the series),4.39% (inactive)
same,max response,[1]; [9],16%
same,max response,[1]; [10],24.6%
CCCCCC(C)N (stereo not drawn),"activity change, negative = inhibition",[1]; at 57.5 µM (top of the series),-8.69% (inactive)
same,max response,[1]; [9],-12.5%
same,max response,[1]; [10],-21.2%
CC(C)(C)C(=O)OCOC(=O)[C@@H]1N2C(=O)[C@@H](NC(=O)[C@H](N)c3ccccc3)[C@H]2SC1(C)C,"activity change, negative = inhibition",[1]; at 25.7 µM (top of the series),2.04% (inactive)
same,max response,[1]; [9],-13%
same,max response,[1]; [10],-12.6%
CC(C)=CCC/C(C)=C/CO,"activity change, negative = inhibition",[1]; at 57.5 µM (top of the series),10.2% (inactive)
same,max response,[1]; [9],14.3%
same,max response,[1]; [10],29.9%
Nc1ccc(S(=O)(=O)c2ccc(N)cc2)cc1,outcome,[2],inactive
same,outcome,[3],inactive
same,outcome,[4],inactive
same,outcome,[5],inactive
same,outcome,[6],inactive
same,outcome,[7],inactive
same,outcome,[8],inactive
same,"activity change, negative = inhibition",[1]; at 25.7 µM (top of the series),-0.694% (inactive)
same,max response,[1]; [9],4.2%
same,max response,[1]; [10],4.3%

# From PubChem BioAssay (NCATS)
